From publication PMC7862700, “An all-to-all approach to the identification of sequence-specific readers for epigenetic DNA modifications on cytosine” come the findings set out here.

Assay in all cases: DAPPL (digital affinity profiling via proximity ligation, sequencing); 10 mM Tris-HCl pH 7.5, 50 mM NaCl, 1 mM DTT, 4% glycerol, room temperature, 30 min; GST-TFs on glutathione beads, 16-mer random dsDNA library, 0.1% formaldehyde crosslink after washing; high values mean tight binding
What all share (details): protein: recombinant; tags: N-terminal GST; dsDNA, one strand shown

One test concerns the target T1, FLI1 (Homo sapiens, UniProt Q01543 1-452).
T1 sequence: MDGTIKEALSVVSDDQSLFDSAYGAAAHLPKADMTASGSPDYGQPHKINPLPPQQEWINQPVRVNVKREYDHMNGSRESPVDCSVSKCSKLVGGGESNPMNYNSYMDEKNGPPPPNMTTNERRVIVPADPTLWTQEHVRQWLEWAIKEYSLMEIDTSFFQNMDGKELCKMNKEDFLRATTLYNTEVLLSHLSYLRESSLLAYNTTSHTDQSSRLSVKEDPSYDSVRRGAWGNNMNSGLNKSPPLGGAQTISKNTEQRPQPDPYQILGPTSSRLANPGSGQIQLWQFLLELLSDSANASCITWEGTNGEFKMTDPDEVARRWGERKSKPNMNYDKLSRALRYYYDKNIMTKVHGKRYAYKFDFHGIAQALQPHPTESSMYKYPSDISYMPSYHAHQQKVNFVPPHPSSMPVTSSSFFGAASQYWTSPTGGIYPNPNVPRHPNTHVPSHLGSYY
The essentials: (§1)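 Human transcription factors carrying a GST fusion were produced in yeast, bound to glutathione beads, tagged with DNA barcodes and pooled together with a tag-only sample. Each pool was held with 200 nmole of a random double-stranded 16-mer DNA library in Tris/NaCl/DTT/glycerol buffer for 30 min at room temperature, then washed, crosslinked in 0.1% formaldehyde, proximity-ligated with BsaI/T4 ligase (1 h, 37 °C), PCR-amplified and sequenced on an Illumina NextSeq500. Binding signal is the read frequency of each hexamer for a given factor divided by its frequency in the tag-only sample.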

Another test has as its target T2, ELK1 (Homo sapiens, UniProt P19419 1-428).
T2 sequence: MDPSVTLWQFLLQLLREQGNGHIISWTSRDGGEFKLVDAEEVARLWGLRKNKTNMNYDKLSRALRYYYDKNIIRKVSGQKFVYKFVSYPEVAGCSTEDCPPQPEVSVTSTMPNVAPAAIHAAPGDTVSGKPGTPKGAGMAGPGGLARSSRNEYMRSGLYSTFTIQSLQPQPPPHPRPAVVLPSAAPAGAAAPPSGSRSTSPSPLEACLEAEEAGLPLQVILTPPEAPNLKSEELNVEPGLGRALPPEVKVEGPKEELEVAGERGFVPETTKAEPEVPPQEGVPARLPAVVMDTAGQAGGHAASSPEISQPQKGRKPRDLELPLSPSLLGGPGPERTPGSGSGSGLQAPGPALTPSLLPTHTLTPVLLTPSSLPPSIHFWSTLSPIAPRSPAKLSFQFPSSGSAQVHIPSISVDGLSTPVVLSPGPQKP
The essentials:
as §1

Another test concerns the target T3, GABPA (Homo sapiens, UniProt Q06546 1-454).
T3 sequence: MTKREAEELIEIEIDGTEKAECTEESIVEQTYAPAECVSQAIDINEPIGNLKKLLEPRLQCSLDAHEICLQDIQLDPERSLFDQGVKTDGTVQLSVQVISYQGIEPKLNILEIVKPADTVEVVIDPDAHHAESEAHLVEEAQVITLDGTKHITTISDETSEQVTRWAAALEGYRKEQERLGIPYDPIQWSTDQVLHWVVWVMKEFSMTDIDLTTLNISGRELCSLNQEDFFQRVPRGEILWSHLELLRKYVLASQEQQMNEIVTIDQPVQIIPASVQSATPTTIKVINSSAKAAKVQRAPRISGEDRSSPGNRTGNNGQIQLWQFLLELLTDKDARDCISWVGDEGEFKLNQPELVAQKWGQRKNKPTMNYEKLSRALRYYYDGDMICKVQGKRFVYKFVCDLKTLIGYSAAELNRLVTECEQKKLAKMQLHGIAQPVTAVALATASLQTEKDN
The essentials:
as §1

A further test has as its target T4, ERG (Homo sapiens, UniProt P11308 1-479).
T4 sequence: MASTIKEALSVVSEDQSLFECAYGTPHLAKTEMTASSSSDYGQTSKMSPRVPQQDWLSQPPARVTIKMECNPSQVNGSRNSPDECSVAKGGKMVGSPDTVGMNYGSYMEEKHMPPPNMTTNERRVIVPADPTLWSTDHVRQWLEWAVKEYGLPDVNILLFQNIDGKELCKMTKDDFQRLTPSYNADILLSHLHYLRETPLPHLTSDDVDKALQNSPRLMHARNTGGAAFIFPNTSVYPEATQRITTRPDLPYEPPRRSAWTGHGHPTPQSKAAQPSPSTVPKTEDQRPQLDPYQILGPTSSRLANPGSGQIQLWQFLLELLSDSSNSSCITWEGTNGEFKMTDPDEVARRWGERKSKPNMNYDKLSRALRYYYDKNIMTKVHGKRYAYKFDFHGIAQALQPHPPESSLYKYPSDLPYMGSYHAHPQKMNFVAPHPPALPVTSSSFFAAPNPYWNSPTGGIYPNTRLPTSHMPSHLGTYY
The essentials:
as §1

The target in the next test is ELF1 (Homo sapiens, UniProt P32519 1-619). The essentials: as §1
A further test deals with T5, EHF (Homo sapiens, UniProt Q9NZC4 1-300).
T5 sequence: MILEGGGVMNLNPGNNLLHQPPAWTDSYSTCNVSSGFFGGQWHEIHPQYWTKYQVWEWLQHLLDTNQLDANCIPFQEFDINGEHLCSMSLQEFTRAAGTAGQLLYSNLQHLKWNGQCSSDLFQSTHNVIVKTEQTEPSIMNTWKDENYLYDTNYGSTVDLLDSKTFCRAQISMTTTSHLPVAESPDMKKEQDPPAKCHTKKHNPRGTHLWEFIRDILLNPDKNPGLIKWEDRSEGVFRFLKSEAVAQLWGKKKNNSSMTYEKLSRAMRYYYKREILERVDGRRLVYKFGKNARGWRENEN
The essentials: as §1

The next test has as its target SPI1 (Homo sapiens, UniProt P17947 1-270). The essentials:
as §1

The next test addresses SPIB (Homo sapiens, UniProt Q01892 1-262). The essentials:
as §1

Another test addresses T6, ELK3 (Homo sapiens, UniProt P41970 1-407).
T6 sequence: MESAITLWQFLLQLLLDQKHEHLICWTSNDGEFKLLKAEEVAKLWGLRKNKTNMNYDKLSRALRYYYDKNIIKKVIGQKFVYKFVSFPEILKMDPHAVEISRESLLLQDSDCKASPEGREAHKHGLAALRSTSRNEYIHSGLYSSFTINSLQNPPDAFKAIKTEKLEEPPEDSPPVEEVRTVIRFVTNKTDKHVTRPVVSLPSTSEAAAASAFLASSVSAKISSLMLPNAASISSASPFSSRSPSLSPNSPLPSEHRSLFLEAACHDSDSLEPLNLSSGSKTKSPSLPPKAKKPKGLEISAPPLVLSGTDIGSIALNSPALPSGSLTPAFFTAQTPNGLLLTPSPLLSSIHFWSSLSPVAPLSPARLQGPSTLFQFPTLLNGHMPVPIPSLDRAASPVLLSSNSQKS
The essentials: as §1

Sequence of SPIB (Q01892 whole entry): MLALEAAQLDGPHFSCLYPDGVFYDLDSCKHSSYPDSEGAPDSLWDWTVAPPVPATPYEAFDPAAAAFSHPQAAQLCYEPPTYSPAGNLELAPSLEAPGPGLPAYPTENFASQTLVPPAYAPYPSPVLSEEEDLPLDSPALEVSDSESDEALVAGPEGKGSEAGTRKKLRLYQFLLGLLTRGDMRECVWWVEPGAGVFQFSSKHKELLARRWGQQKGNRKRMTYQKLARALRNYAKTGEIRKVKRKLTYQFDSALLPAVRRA
Sequence of ELF1 (P32519 whole entry): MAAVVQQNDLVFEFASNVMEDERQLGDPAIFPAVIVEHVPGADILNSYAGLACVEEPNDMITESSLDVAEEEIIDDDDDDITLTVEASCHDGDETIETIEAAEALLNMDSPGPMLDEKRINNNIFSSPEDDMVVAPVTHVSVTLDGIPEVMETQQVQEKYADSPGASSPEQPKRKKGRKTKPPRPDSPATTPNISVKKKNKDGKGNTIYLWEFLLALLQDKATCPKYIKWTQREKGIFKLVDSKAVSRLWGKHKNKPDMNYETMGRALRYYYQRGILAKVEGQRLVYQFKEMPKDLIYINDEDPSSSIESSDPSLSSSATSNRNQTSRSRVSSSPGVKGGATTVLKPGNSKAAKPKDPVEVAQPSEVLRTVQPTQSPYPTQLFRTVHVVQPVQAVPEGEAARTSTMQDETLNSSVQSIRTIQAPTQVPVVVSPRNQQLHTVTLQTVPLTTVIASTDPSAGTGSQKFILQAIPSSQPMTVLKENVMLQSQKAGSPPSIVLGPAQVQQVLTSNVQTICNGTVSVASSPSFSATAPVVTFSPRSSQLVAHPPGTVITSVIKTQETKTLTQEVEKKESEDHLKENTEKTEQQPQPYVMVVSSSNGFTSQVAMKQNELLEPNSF

Turning to ATTCAC, the binding signal in the test with FLI1 was 1.23 fold enrichment (6-mer frequency, TF over GST control); in the test with ELK1 it was 1.2 fold enrichment (6-mer frequency, TF over GST control); in the test with GABPA it was 1.22 fold enrichment (6-mer frequency, TF over GST control); in the test with ERG, 1.27 fold enrichment (6-mer frequency, TF over GST control); with ELF1, 1.34 fold enrichment (6-mer frequency, TF over GST control); with EHF, 1.2 fold enrichment (6-mer frequency, TF over GST control). Further, the binding signal was 1.16 fold enrichment (6-mer frequency, TF over GST control) with SPI1; 1.2 fold enrichment (6-mer frequency, TF over GST control) in the test with SPIB; 1.35 fold enrichment (6-mer frequency, TF over GST control) in the test with ELK3.
As for CCCGCA, the binding signal with FLI1 was 1.23 fold enrichment (6-mer frequency, TF over GST control); in the test with ELK1 it was 1.2 fold enrichment (6-mer frequency, TF over GST control); with GABPA it was 1.25 fold enrichment (6-mer frequency, TF over GST control); with ERG, 1.15 fold enrichment (6-mer frequency, TF over GST control); with ELF1, 1.29 fold enrichment (6-mer frequency, TF over GST control); in the test with EHF, 1.29 fold enrichment (6-mer frequency, TF over GST control). Moreover, the binding signal in the test with SPI1 was 1.22 fold enrichment (6-mer frequency, TF over GST control); with SPIB it was 1.29 fold enrichment (6-mer frequency, TF over GST control); with ELK3, 1.25 fold enrichment (6-mer frequency, TF over GST control).
In the case of AACGCT, the binding signal in the test with FLI1 is 1.16 fold enrichment (6-mer frequency, TF over GST control); in the test with ELK1, 1.22 fold enrichment (6-mer frequency, TF over GST control); in the test with GABPA, 1.22 fold enrichment (6-mer frequency, TF over GST control); with ERG it was 1.19 fold enrichment (6-mer frequency, TF over GST control); with ELF1 it was 1.27 fold enrichment (6-mer frequency, TF over GST control); in the test with EHF, 1.23 fold enrichment (6-mer frequency, TF over GST control). Moreover, the binding signal was 1.17 fold enrichment (6-mer frequency, TF over GST control) with SPI1; 1.21 fold enrichment (6-mer frequency, TF over GST control) with SPIB; 1.2 fold enrichment (6-mer frequency, TF over GST control) in the test with ELK3.
CCTCAG: the binding signal with FLI1 is 1.17 fold enrichment (6-mer frequency, TF over GST control); in the test with ELK1 it was 1.23 fold enrichment (6-mer frequency, TF over GST control); with GABPA, 1.35 fold enrichment (6-mer frequency, TF over GST control); with ERG it was 1.21 fold enrichment (6-mer frequency, TF over GST control); with ELF1 it was 1.27 fold enrichment (6-mer frequency, TF over GST control); in the test with EHF, 1.17 fold enrichment (6-mer frequency, TF over GST control). For the same sequence, the binding signal is 1.17 fold enrichment (6-mer frequency, TF over GST control) with SPI1; 1.35 fold enrichment (6-mer frequency, TF over GST control) with SPIB; 1.24 fold enrichment (6-mer frequency, TF over GST control) with ELK3.
On to CAAAAT, for which the binding signal in the test with FLI1 is 1.16 fold enrichment (6-mer frequency, TF over GST control); with ELK1, 1.11 fold enrichment (6-mer frequency, TF over GST control); with GABPA, 1.2 fold enrichment (6-mer frequency, TF over GST control); in the test with ERG, 1.27 fold enrichment (6-mer frequency, TF over GST control); with ELF1, 1.18 fold enrichment (6-mer frequency, TF over GST control); in the test with EHF, 1.16 fold enrichment (6-mer frequency, TF over GST control). The binding signal with SPI1 is 1.28 fold enrichment (6-mer frequency, TF over GST control); in the test with SPIB it was 1.18 fold enrichment (6-mer frequency, TF over GST control); in the test with ELK3, 1.21 fold enrichment (6-mer frequency, TF over GST control).
With CTGGCT, the binding signal with FLI1 was 1.33 fold enrichment (6-mer frequency, TF over GST control); with ELK1, 1.31 fold enrichment (6-mer frequency, TF over GST control); with GABPA it was 1.37 fold enrichment (6-mer frequency, TF over GST control); in the test with ERG, 1.3 fold enrichment (6-mer frequency, TF over GST control); with ELF1, 1.25 fold enrichment (6-mer frequency, TF over GST control); with EHF, 1.26 fold enrichment (6-mer frequency, TF over GST control). Also, the binding signal is 1.18 fold enrichment (6-mer frequency, TF over GST control) with SPI1; 1.22 fold enrichment (6-mer frequency, TF over GST control) with SPIB; 1.12 fold enrichment (6-mer frequency, TF over GST control) with ELK3.
As for ATCCTA, the binding signal with FLI1 is 1.54 fold enrichment (6-mer frequency, TF over GST control); with ELK1, 1.34 fold enrichment (6-mer frequency, TF over GST control); in the test with GABPA, 1.37 fold enrichment (6-mer frequency, TF over GST control); in the test with ERG, 1.4 fold enrichment (6-mer frequency, TF over GST control); with ELF1, 1.37 fold enrichment (6-mer frequency, TF over GST control); in the test with EHF, 1.3 fold enrichment (6-mer frequency, TF over GST control). Also, the binding signal was 1.27 fold enrichment (6-mer frequency, TF over GST control) with SPI1; 1.48 fold enrichment (6-mer frequency, TF over GST control) in the test with SPIB; 1.43 fold enrichment (6-mer frequency, TF over GST control) with ELK3.
For TACCAC, the binding signal was 1.2 fold enrichment (6-mer frequency, TF over GST control) with FLI1; 1.32 fold enrichment (6-mer frequency, TF over GST control) with ELK1; 1.18 fold enrichment (6-mer frequency, TF over GST control) with GABPA; 1.17 fold enrichment (6-mer frequency, TF over GST control) with ERG; 1.32 fold enrichment (6-mer frequency, TF over GST control) with ELF1; 1.23 fold enrichment (6-mer frequency, TF over GST control) with EHF. Moreover, the binding signal with SPI1 is 1.24 fold enrichment (6-mer frequency, TF over GST control); with SPIB, 1.26 fold enrichment (6-mer frequency, TF over GST control); in the test with ELK3 it was 1.14 fold enrichment (6-mer frequency, TF over GST control).
